Drawing on PubChem BioAssay AID2629 (Broad Institute, 2010), this text covers inhibition for 24 molecules.

Out of some 320,000 compounds screened, about 1,900 (0.59%) were called active. Rule as the data show it: active = inhibition mostly above about 10% (no sharp cut-off); inactive = mostly below about 6.7%. For the sample, actives were picked, then their nearest neighbours and some compounds at random.

The target of the assay is Protein LANA1 (Human herpesvirus 8 type P (isolate GK18)) (UniProt Q9QR71). Kind of assay: blockers of LANA interaction with H2A/H2B – biochemical, FP readout, HTS, primary screen (AID 2629). Particulars: cell-free LANA-H2A/H2B peptide, fluorescence polarization, hits give high values, concentration not given here. Background: Fluorescence polarisation rises when a labelled molecule tumbles more slowly, as on binding a larger partner.
Sequence of Protein LANA1 (Human herpesvirus 8 type P (isolate GK18)) (Q9QR71 whole entry, looked up): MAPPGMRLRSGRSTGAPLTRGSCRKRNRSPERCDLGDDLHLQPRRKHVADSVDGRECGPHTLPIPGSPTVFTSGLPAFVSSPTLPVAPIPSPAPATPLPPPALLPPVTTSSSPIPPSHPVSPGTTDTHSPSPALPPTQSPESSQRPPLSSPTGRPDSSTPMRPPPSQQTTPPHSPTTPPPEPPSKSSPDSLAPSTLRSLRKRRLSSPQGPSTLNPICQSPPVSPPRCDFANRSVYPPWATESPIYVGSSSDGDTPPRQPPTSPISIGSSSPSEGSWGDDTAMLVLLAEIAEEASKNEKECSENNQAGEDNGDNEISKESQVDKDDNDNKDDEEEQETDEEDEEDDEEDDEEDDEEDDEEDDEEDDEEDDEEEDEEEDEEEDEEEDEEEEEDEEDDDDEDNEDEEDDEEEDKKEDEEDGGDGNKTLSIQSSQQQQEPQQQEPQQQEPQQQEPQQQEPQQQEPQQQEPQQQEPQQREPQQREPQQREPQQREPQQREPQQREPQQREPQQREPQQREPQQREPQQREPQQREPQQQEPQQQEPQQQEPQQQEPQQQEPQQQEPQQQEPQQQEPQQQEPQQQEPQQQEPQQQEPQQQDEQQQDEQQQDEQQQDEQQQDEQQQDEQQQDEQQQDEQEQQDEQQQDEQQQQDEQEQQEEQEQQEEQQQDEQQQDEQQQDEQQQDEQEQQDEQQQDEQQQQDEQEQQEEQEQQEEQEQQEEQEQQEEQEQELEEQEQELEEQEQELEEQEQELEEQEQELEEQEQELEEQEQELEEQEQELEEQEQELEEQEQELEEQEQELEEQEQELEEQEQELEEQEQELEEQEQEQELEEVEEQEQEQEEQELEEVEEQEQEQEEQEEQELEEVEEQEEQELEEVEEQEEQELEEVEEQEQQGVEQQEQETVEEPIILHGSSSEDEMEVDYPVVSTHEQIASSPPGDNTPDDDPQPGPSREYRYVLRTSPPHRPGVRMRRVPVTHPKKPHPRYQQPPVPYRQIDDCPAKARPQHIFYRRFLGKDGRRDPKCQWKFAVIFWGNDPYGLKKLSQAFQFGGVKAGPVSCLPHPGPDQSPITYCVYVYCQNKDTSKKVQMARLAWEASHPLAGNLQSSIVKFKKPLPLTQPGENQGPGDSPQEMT
Usually inhibition stands for the relative decrease from the control value, in per cent. Turning to `CCNC(=O)c1cccc(NC(=O)C2CC(=O)N(CCc3ccccc3)C2)c1` (centres undefined), the inhibition is 75.8% (active).

As for `Cc1ncoc1C(=O)N1CCCC(C(=O)c2ccc3c4c(cccc24)CC3)C1` (centres undefined), the inhibition was 1.25% (inactive).

With `CC(C)(C)OC(=O)C[C@H]1C/C=C\C[C@@H](CC(=O)N[C@H](CO)Cc2ccccc2)C(=O)NC[C@@H](c2ccccc2)OC1=O`, the inhibition is -0.906% (inactive).

Regarding `Cc1cccnc1NC(=O)Cn1c(=O)oc2ccccc21`, the inhibition was 10.8% (inactive).

Take `CCCc1nc2c(C)cc(-c3nc4ccccc4n3C)cc2n1Cc1ccc(-c2ccccc2C(=O)O)cc1`: the inhibition was -5.17% (inactive).

In the case of `CN(C)C(=O)Cn1c(=O)n(S(=O)(=O)c2ccccc2)c2ccccc21`, the inhibition was 14% (active).

On to `CCc1cccc(NC(=O)CCCN2C(=O)C(c3ccccc3)Oc3cccnc32)c1` (centres undefined), for which the inhibition was 3.46% (inactive).

Take `CC(=O)Nc1ccc(S(=O)(=O)NNC(=O)CCc2ccccc2)cc1`: the inhibition was -3.72% (inactive).

On to `Cc1cc(Nc2ccccc2)nc(N)n1`, for which the inhibition is 85.1% (active).

As for `COCCNc1ncnc2c1nc1n2CCCC1`, the inhibition is 3% (inactive).

For the molecule `CCN(C(=O)COC(=O)c1ccccc1O)c1cccc2ccccc12`, the inhibition is 4.86% (inactive).

As to `CCOc1ncccc1C(=O)OCC(=O)NC1CC1`, the inhibition is -3.51% (inactive).

On to `N#CC1=C(SCc2ccc(C#N)cc2)N=C(N)C(c2nc(-c3ccccc3)cs2)C12CCCCC2` (centres undefined), for which the inhibition was 5.1% (inactive).

Turning to `C=CCC[C@H](Cc1ccc(F)cc1)C(=O)OC[C@@H](Cc1c[nH]c2ccccc12)NC(=O)[C@H](CC=C)CC(=O)N[C@H](CO)Cc1ccccc1`, the inhibition is 145% (active).

With `OC1CSc2nc3ccccc3n2C1` (centres undefined), the inhibition is 0.181% (inactive).

Consider `Cn1cc(CN2CCC(C(O)CCc3ccccc3)CC2)c(-c2ccccc2F)n1` (centres undefined), for which the inhibition is 1.03% (inactive).

With `CC(=O)Nc1ccc(Nc2cc(C)nc(Nc3ccc(NC(C)=O)cc3)n2)cc1`, the inhibition is -0.44% (inactive).

Regarding `COc1ccc(/C=C(/NC(=O)c2ccco2)C(=O)Nc2ccc(C(C)=O)cc2)cc1`, the inhibition was 3.73% (inactive).

Regarding `CCOC(=O)N1CCN(CCC(=O)Nc2cc(OC)ccc2OC)CC1`, the inhibition was -0.496% (inactive).

As to `O=S(=O)(Nc1cc(S(=O)(=O)N2CCOCC2)ccc1N1CCCC1)c1cccs1`, the inhibition was -1.3% (inactive).

`O=C(c1ccc2c(c1)OCO2)N1CCN(C(=O)c2ccco2)CC1`: the inhibition is -0.585% (inactive).

Regarding `COc1cccc(N(C(=O)c2ccn[nH]2)C2(C(=O)Nc3c(C)cccc3C)CCCCC2)c1`, the inhibition was 83.6% (active).

Consider `C=CC[C@@H](CC(=O)N[C@H](CO)Cc1ccccc1)C(=O)N[C@@H](COC(=O)[C@@H](CC=C)Cc1ccc(F)cc1)Cc1c[nH]c2ccccc12`, for which the inhibition was -2.42% (inactive).

As to `COc1cccc(CN2CCN(Cc3ccc4cccc(F)c4n3)CC2CCO)c1` (centres undefined), the inhibition was -3.14% (inactive).
